From PubChem BioAssay (NCATS) come the findings set out here.

Inconclusive results are not listed. Unmarked numbers belong to inactive results. Activity calls are given as the source filed them. Calls follow the shape of the dose curve; as a rule, active = well fitted curve in the direction sought with a large enough effect; inconclusive = small, poorly fitted or top-dose-only effect, or another doubt; inactive = no such curve, though single readings can be large; an effect the other way counts as inactive or inconclusive.
Potency is read from the fitted curve at half-maximal effect.

One assay is described as follows: qHTS assay to identify small molecule inhibitors of chordoma cells - UCH-1 (AID 1259355). Also: nearly all actives have a fitted effect of over 55% in size. As to activity, negative = inhibition: % is scaled to controls: 0 for no effect and ±100 for the full control effect. Conditions: UCH-1 chordoma viability, CellTiter-Glo, 48 h, combination, with auranofin plus four topoisomerase inhibitors; series mostly up to 46.1 µM; activity, negative = inhibition: at the top concentration. Put shortly:
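Cells (800/well) were seeded and left overnight at 37 C, 5% CO2, then treated with drugs at 15 concentrations plus a combination mix of auranofin, camptothecin, doxorubicin, rubitecan and topotecan. Viability after 48hr was read by CellTiter-Glo luminescence.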
For orientation: qHTS replaces the single test concentration by a dilution series.
Regarding `COc1c(N2C[C@@H]3CCCN[C@H]3C2)c(F)cc2c(=O)c(C(=O)O)cn(C3CC3)c12`, the “activity, negative = inhibition” value was -6.95%.
Same read-out and setting: to `O=C(O)CO.[NH2-].[NH2-].[Pt+2]` belongs -13.6%; to `Cc1nc2ccc(CN(C)c3ccc(C(=O)N[C@@H](CCC(=O)O)C(=O)O)s3)cc2c(=O)[nH]1`, 0.302%.
On the same count and under the same terms, then `Nc1ccn([C@@H]2CS[C@H](CO)O2)c(=O)n1`, with -16.2%; and `CC(C)(C)NC(=O)[C@H]1CN(Cc2cccnc2)CCN1C[C@@H](O)C[C@@H](Cc1ccccc1)C(=O)N[C@H]1c2ccccc2C[C@H]1O`, with -23%.
Turning to `CN1c2cc(O)c(N=NC(N)=O)cc2CC1S(=O)(=O)O` (stereo not drawn), the “activity, negative = inhibition” value was -10.6%.
Same read-out and setting: to `CC=CC1=C(C(=O)O)N2C(=O)[C@H](NC(=O)[C@H](N)c3ccc(O)cc3)[C@@H]2SC1` belongs 4.72%; to `COc1cc(C(=O)NS(=O)(=O)c2ccccc2C)ccc1Cc1cn(C)c2ccc(NC(=O)OC3CCCC3)cc12`, 11.2%.
`COC(=O)C[C@](O)(CCCC(C)(C)O)C(=O)O[C@@H]1C(OC)=C[C@]23CCCN2CCc2cc4c(cc2[C@H]13)OCO4`: the Potency is 0.199 µM (active).

A short description of another assay: Identifying Small Molecule Inhibitors of Pancreatic Cancer Stem Cells (A2780, Spheroid) (AID 1259357).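 Also: spheroids pre-formed over 14 days in stem cell medium on hydrogel; compound exposure lasted 48 h before the ATP luminescence read.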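 As to viability (percent of control): 100% = DMSO treated cells and 0% = wells without cells.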 Conditions: Potency: A2780 spheroid viability; series mostly up to 46.1 µM; viability (percent of control): at the top concentration. Put shortly: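 Spheroids grown 14 days in stem cell media on nonadherent hydrogel before screening; cells attached 4 h, then compound exposure 48 h at 37C, 5% CO2. CellTiter-Glo luminescence normalized to DMSO (no inhibition) and no-cell wells (full inhibition).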
In the case of `C[C@@]12O[C@@H](C[C@]1(O)CO)n1c3ccccc3c3c4c(c5c6ccccc6n2c5c31)CNC4=O`, the Potency is 23.5 µM (active).
Still for that read-out and setting: to `N#CCNC(=O)c1ccc(-c2ccnc(Nc3ccc(N4CCOCC4)cc3)n2)cc1` belongs 20.9 µM (active).
Same read-out and setting: then `CN(c1ncccc1CNc1nc(Nc2ccc3c(c2)CC(=O)N3)ncc1C(F)(F)F)S(C)(=O)=O`, with 5.26 µM (active).
`C[C@@H](Oc1cc(-n2cnc3ccc(CN4CCN(C)CC4)cc32)sc1C(N)=O)c1ccccc1C(F)(F)F`: the “viability (percent of control)” value was 69.7%.
